{"source": "PubChem BioAssay (NCATS)", "note": "Records with an inconclusive call do not appear. Unmarked numbers belong to inactive results. Active and inactive are the calls of the source. Calls follow the shape of the dose curve; as a rule, active = well fitted curve in the direction sought with a large enough effect; inconclusive = small, poorly fitted or top-dose-only effect, or another doubt; inactive = no such curve, though single readings can be large; an effect the other way counts as inactive or inconclusive. Potency is read from the fitted curve at half-maximal effect.", "data": [{"test": "BET inhibitor-based combinations targeting novel dependencies in MECOM-rearranged (r) AML: UCSD-AML1 cell line (AID 2202235); also: nearly all actives have a fitted effect of over 40% in size;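 as to viability (% of control): plate controls were DMSO vehicle wells for no effect and blank wells for full effect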", "conditions": "UCSD-AML1 AML cells viability, CellTiter-Glo, 48 h; series mostly up to 46 µM; viability (% of control): at the top concentration", "method_in_brief": "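Activity is given as area under the curve and as Z-AUC, mean-centred within each cell line. It comes from 11-point dose curves normalized to DMSO and empty wells. CellTiter-Glo luminescence was read after 48 hr drug exposure of 500 cells/well.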", "values": [{"smiles": "CN1C(=O)COc2c(C(=O)NC3CN4CCC3CC4)cc(Cl)cc21", "note": "(stereo not drawn)", "viability (% of control)": "105%"}, {"smiles": "C[C@@H]1CC[C@@]2(OC1)O[C@H]1C[C@H]3[C@@H]4CC=C5C[C@@H](O[C@@H]6O[C@H](CO)[C@@H](O[C@@H]7O[C@@H](C)[C@H](O)[C@@H](O)[C@H]7O)[C@H](O)[C@H]6O[C@@H]6O[C@@H](C)[C@H](O)[C@@H](O)[C@H]6O)CC[C@]5(C)[C@H]4CC[C@]3(C)[C@H]1[C@@H]2C", "Potency": "8330 nM (active)"}, {"smiles": "CCOP(=O)(OCC)C(C)NC(=O)N(CCCl)N=O", "note": "(stereo not drawn)", "viability (% of control)": "114%"}, {"smiles": "O=P1(NCCCl)OCCCN1CCCl", "note": "(stereo not drawn)", "viability (% of control)": "107%"}, {"smiles": "CC(N[C@H]1C[C@@H]1c1ccccc1)c1ccc2c(c1)OCCO2", "note": "(stereo partly drawn)", "Potency": "1050 nM (active)"}, {"smiles": "CC(C)[C@]12O[C@H]1[C@@H]1O[C@@]13[C@@]1(C)CCC4=C(COC4=O)[C@@H]1C[C@@H]1O[C@@]13C2=O", "Potency": "74.2 nM (active)"}, {"smiles": "COc1cc(C(=O)N2CC[C@@H](O)[C@@H](N)C2)cc2nc(-c3cc4ccccc4n3CC3CC3)n(C)c12", "viability (% of control)": "90%"}, {"smiles": "COC12C(COC(N)=O)C3=C(C(=O)C(C)=C(N)C3=O)N1CC1C2N1C", "note": "(stereo not drawn)", "viability (% of control)": "110%"}, {"smiles": "CC(C)C[C@H](CN)CC(=O)O", "viability (% of control)": "105%"}, {"smiles": "COc1cc([C@@H]2c3cc4c(cc3[C@@H](O)C3COC(=O)C32)OCO4)cc(OC)c1O", "note": "(stereo partly drawn)", "Potency": "332 nM (active)"}, {"smiles": "Clc1ccccc1C(c1ccccc1)(c1ccccc1)n1cccn1", "viability (% of control)": "113%"}, {"smiles": "COc1cc2cc(c1Cl)N(C)C(=O)C[C@H](OC(=O)C(C)C)[C@]1(C)O[C@@H]1[C@H](C)[C@@H]1C[C@@](O)(NC(=O)O1)[C@H](OC)/C=C/C=C(\\C)C2", "viability (% of control)": "15.6%"}, {"smiles": "COC(=O)[C@]12CCC(C)(C)C[C@H]1[C@H]1C(=O)C=C3[C@@]4(C)C=C(C#N)C(=O)C(C)(C)[C@@H]4CC[C@@]3(C)[C@]1(C)CC2", "Potency": "1480 nM (active)"}, {"smiles": "C[C@@H]1O[C@@H](O[C@@H]2C=C3CC[C@@H]4[C@H](CC[C@]5(C)[C@@H](c6ccc(=O)oc6)CC[C@]45O)[C@@]3(C)CC2)[C@H](O)[C@H](O)[C@H]1O", "Potency": "18.6 nM (active)"}, {"smiles": "c1ccc2c(CN3CCNCC3)cccc2c1", "viability (% of control)": "103%"}, {"smiles": "CO/C1=C/C(C)=C\\[C@@H](C)[C@@H](O)[C@@H](C)C/C(C)=C\\C=C/[C@H](OC)[C@@H]([C@@H](C)[C@@H](O)[C@H](C)[C@@]2(O)C[C@@H](O)[C@H](C)[C@@H](C(C)C)O2)OC1=O", "viability (% of control)": "112% [at 15.6 µM]"}, {"smiles": "CC(C)(NC(=O)O[C@@H]1CN2CCC1CC2)c1csc(-c2ccc(F)cc2)n1", "viability (% of control)": "88.7%"}, {"smiles": "C[C@]12COC(=O)C[C@@H]1CC[C@@H]1[C@@H]2CC[C@@]2(C)[C@H]1CC[C@]2(C)O", "viability (% of control)": "107%"}, {"smiles": "CC(C)CC(N(C)C)C1(c2ccc(Cl)cc2)CCC1", "note": "(stereo not drawn)", "viability (% of control)": "102%"}, {"smiles": "C/C(=C\\c1csc(C)n1)[C@@H]1C[C@@H]2O[C@]2(C)CCC[C@H](C)[C@H](O)[C@@H](C)C(=O)C(C)(C)[C@@H](O)CC(=O)O1", "Potency": "5.9 nM (active)"}, {"smiles": "CC1(C)C(=O)N(c2ccc(C#N)c(C(F)(F)F)c2)C(=S)N1Cc1ccc(-c2cn[nH]n2)cc1", "viability (% of control)": "114%"}]}, {"test": "BET inhibitor-based combinations targeting novel dependencies in MECOM-rearranged (r) AML: AML-191 cell line (AID 2202236; also: nearly all actives have a fitted effect of over 35% in size;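 as to viability (% of control): plate controls were vehicle wells for no effect and wells without cells for full effect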)", "conditions": "AML-191 viability, CellTiter-Glo luminescence, 48 h; series mostly up to 46 µM; viability (% of control): at the top concentration", "method_in_brief": "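Cells were plated at 500 per well and exposed to an 11-point dose series of each drug for 48 hr. Viability was measured by CellTiter-Glo luminescence, normalized to DMSO and empty-well controls, and summarized as AUC and per-cell-line Z-AUC.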", "units": {"viability (% of control)": "%"}, "values": [{"smiles": "CN1C(=O)COc2c(C(=O)NC3CN4CCC3CC4)cc(Cl)cc21", "note": "(stereo not drawn)", "viability (% of control)": 103}, {"smiles": "C[C@@H]1CC[C@@]2(OC1)O[C@H]1C[C@H]3[C@@H]4CC=C5C[C@@H](O[C@@H]6O[C@H](CO)[C@@H](O[C@@H]7O[C@@H](C)[C@H](O)[C@@H](O)[C@H]7O)[C@H](O)[C@H]6O[C@@H]6O[C@@H](C)[C@H](O)[C@@H](O)[C@H]6O)CC[C@]5(C)[C@H]4CC[C@]3(C)[C@H]1[C@@H]2C", "Potency": "5250 nM (active)"}, {"smiles": "CC(C)(O)/C=C\\C(=O)[C@](C)(O)[C@H]1[C@H](O)C[C@]2(C)[C@@H]3CC=C4[C@@H](C=C(O)C(=O)C4(C)C)[C@]3(C)C(=O)C[C@@]12C", "Potency": "93.4 nM (active)"}, {"smiles": "COc1cc2c(cc1F)C(c1ccccc1Cl)=Nc1c(n[nH]c1C)N2", "Potency": "1660 nM (active)"}, {"smiles": "CC(N[C@H]1C[C@@H]1c1ccccc1)c1ccc2c(c1)OCCO2", "note": "(stereo partly drawn)", "viability (% of control)": 97.4}, {"smiles": "COc1cc(C(=O)N2CC[C@@H](O)[C@@H](N)C2)cc2nc(-c3cc4ccccc4n3CC3CC3)n(C)c12", "viability (% of control)": 81.8}, {"smiles": "COC12C(COC(N)=O)C3=C(C(=O)C(C)=C(N)C3=O)N1CC1C2N1C", "note": "(stereo not drawn)", "viability (% of control)": 117}, {"smiles": "CC(C)C[C@H](CN)CC(=O)O", "viability (% of control)": 109}, {"smiles": "COc1cc([C@@H]2c3cc4c(cc3[C@@H](O)C3COC(=O)C32)OCO4)cc(OC)c1O", "note": "(stereo partly drawn)", "Potency": "296 nM (active)"}, {"smiles": "Clc1ccccc1C(c1ccccc1)(c1ccccc1)n1cccn1", "viability (% of control)": 107}, {"smiles": "COc1cc2cc(c1Cl)N(C)C(=O)C[C@H](OC(=O)C(C)C)[C@]1(C)O[C@@H]1[C@H](C)[C@@H]1C[C@@](O)(NC(=O)O1)[C@H](OC)/C=C/C=C(\\C)C2", "viability (% of control)": 8.31}, {"smiles": "O=C(O)C1=CCCN(CCOC(c2ccc(C(F)(F)F)cc2)c2ccc(C(F)(F)F)cc2)C1", "viability (% of control)": 93.7}, {"smiles": "COC(=O)[C@]12CCC(C)(C)C[C@H]1[C@H]1C(=O)C=C3[C@@]4(C)C=C(C#N)C(=O)C(C)(C)[C@@H]4CC[C@@]3(C)[C@]1(C)CC2", "Potency": "1860 nM (active)"}, {"smiles": "C[C@@H]1O[C@@H](O[C@@H]2C=C3CC[C@@H]4[C@H](CC[C@]5(C)[C@@H](c6ccc(=O)oc6)CC[C@]45O)[C@@]3(C)CC2)[C@H](O)[C@H](O)[C@H]1O", "Potency": "18.6 nM (active)"}, {"smiles": "O=C(Nc1ccncc1)C(=O)c1cn(Cc2ccc(Cl)cc2)c2ccccc12", "Potency": "263 nM (active)"}, {"smiles": "CCCCCCC(C)(C)c1cc(O)c2c(c1)OC(C)(C)C1CC=C(CO)C[C@H]21", "note": "(stereo partly drawn)", "Potency": "18600 nM (active)"}, {"smiles": "C[C@]12COC(=O)C[C@@H]1CC[C@@H]1[C@@H]2CC[C@@]2(C)[C@H]1CC[C@]2(C)O", "viability (% of control)": 98}, {"smiles": "CC(C)CC(N(C)C)C1(c2ccc(Cl)cc2)CCC1", "note": "(stereo not drawn)", "viability (% of control)": 102}, {"smiles": "O=c1cccc2n1CC1CNC[C@H]2C1", "viability (% of control)": 106}, {"smiles": "Cn1c(CCCCCCC(=O)NO)nc2cc(N(CCCl)CCCl)ccc21", "Potency": "2630 nM (active)"}, {"smiles": "C/C(=C\\c1csc(C)n1)[C@@H]1C[C@@H]2O[C@]2(C)CCC[C@H](C)[C@H](O)[C@@H](C)C(=O)C(C)(C)[C@@H](O)CC(=O)O1", "Potency": "10.5 nM (active)"}, {"smiles": "CC1(C)C(=O)N(c2ccc(C#N)c(C(F)(F)F)c2)C(=S)N1Cc1ccc(-c2cn[nH]n2)cc1", "Potency": "18600 nM (active)"}]}]}
